Test results published in PubChem BioAssay (NCI).
About 83,000 compounds went through this panel and 20% of them were active in at least one assay; those are over-represented in the sample as a whole.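 Single-concentration screen, 48 h exposure, 96-well plates. Endpoint: percent growth. Below 10 = active.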 Activity calls are given as the source filed them.

How the values were obtained:
Assay in all cases: NCI-60 one-dose screen, 48 h (100 = growth as untreated, 0 = no growth, -100 = all killed)
RPMI-8226 leukemia = details: 10 µM unless noted
OVCAR-8 ovarian = details: 10 µM unless noted
OVCAR-5 ovarian = details: 10 µM unless noted
OVCAR-4 ovarian = details: 10 µM unless noted
SK-OV-3 ovarian = details: 10 µM unless noted
IGROV1 ovarian = details: 10 µM unless noted
OVCAR-3 ovarian = details: 10 µM unless noted
HS 578T breast = details: 10 µM
NCI/ADR-RES ovarian = details: 10 µM unless noted
T-47D breast = details: 10 µM unless noted
BT-549 breast = details: 10 µM unless noted
MDA-MB-435 melanoma = details: 10 µM unless noted
SW-620 colon = details: 10 µM unless noted
MCF7 breast = details: 10 µM unless noted
HCT-116 colon = details: 10 µM unless noted
HCC-2998 colon = details: 10 µM unless noted
KM12 colon = details: 10 µM unless noted

Measured: growth

O=C1C=CC(=O)N1c1cccc(N2C(=O)C=CC2=O)c1
active: T-47D breast -13.6% | SW-620 colon 4.72%
inactive: RPMI-8226 leukemia 91.7% | OVCAR-8 ovarian 106% | OVCAR-5 ovarian 102% | OVCAR-4 ovarian 98.1% | SK-OV-3 ovarian 111% | IGROV1 ovarian 111% | OVCAR-3 ovarian 66.4% | HS 578T breast 114% | NCI/ADR-RES ovarian 110% | BT-549 breast 113% | MDA-MB-435 melanoma 103% | MCF7 breast 65.9% | HCT-116 colon 24.7% | HCC-2998 colon 130% | KM12 colon 122%

CCOC(=O)c1c(NC(=O)c2ccccc2)sc2c(O)c(CN(CC)CC)ccc12
active: OVCAR-8 ovarian 2.1% | SK-OV-3 ovarian -14.8% | OVCAR-3 ovarian -61.6% | BT-549 breast 0.881% | MDA-MB-435 melanoma -55.4% | MCF7 breast 8.33% | HCT-116 colon 7.59% | KM12 colon 2.35%
inactive: RPMI-8226 leukemia 18.2% | OVCAR-5 ovarian 48.6% | OVCAR-4 ovarian 42.8% | IGROV1 ovarian 22.4% | HS 578T breast 26.9% | T-47D breast 44.9% | SW-620 colon 19.6% | HCC-2998 colon 11.6%

CCN(CC)c1ccc2nc3c4ccccc4c(=O)cc-3n(-c3ccccc3)c2c1
active: RPMI-8226 leukemia 6.27% | OVCAR-8 ovarian 7.52% | OVCAR-4 ovarian 6.28% | SK-OV-3 ovarian 3.71% | OVCAR-3 ovarian -52.6% | HS 578T breast -17.8% | NCI/ADR-RES ovarian -7.19% | T-47D breast -7.93% | BT-549 breast -21.7% | MDA-MB-435 melanoma -36.3% | SW-620 colon 7.92% | MCF7 breast -7.24% | HCT-116 colon -31.7% | HCC-2998 colon -6.62% | KM12 colon -5.68%
inactive: OVCAR-5 ovarian 10.7%

COc1ccc(/C=C/C(=O)c2ccc(NC(=O)CSc3nnc(-c4ccc(Cl)cc4)n3-c3ccccc3)cc2)cc1
inactive: RPMI-8226 leukemia 60.4% | OVCAR-8 ovarian 84.6% | OVCAR-5 ovarian 123% | OVCAR-4 ovarian 99.5% | SK-OV-3 ovarian 104% | IGROV1 ovarian 103% | OVCAR-3 ovarian 102% | HS 578T breast 97.1% | NCI/ADR-RES ovarian 93.9% | T-47D breast 77.2% | BT-549 breast 93% | SW-620 colon 110% | MCF7 breast 70.3% | HCT-116 colon 36.4% | HCC-2998 colon 103% | KM12 colon 94.5%

COc1ccc(C(=O)C(CN(C)C)c2ccccc2)cc1 (stereo not given)
active: RPMI-8226 leukemia 9.15% | IGROV1 ovarian 1.31% | OVCAR-3 ovarian 0.0357% | HS 578T breast -13.8% | NCI/ADR-RES ovarian 9.35% | T-47D breast 9.93% | SW-620 colon -84.7% | MCF7 breast -1.32% | HCT-116 colon -99.1% | KM12 colon 6.49%
inactive: OVCAR-8 ovarian 17% | OVCAR-5 ovarian 44.3% | OVCAR-4 ovarian 33.4% | SK-OV-3 ovarian 110% | BT-549 breast 12.9% | MDA-MB-435 melanoma 25.4% | HCC-2998 colon 93.9%

Cc1ccc(C2CC(c3cccs3)=NN2c2ccc(S(N)(=O)=O)cc2)s1 (stereo not given)
inactive: RPMI-8226 leukemia 65.3% | OVCAR-8 ovarian 83.2% | OVCAR-5 ovarian 101% | OVCAR-4 ovarian 110% | SK-OV-3 ovarian 101% | IGROV1 ovarian 98.8% | OVCAR-3 ovarian 94% | HS 578T breast 97.2% | NCI/ADR-RES ovarian 84.6% | T-47D breast 71.5% | BT-549 breast 102% | MDA-MB-435 melanoma 80.8% | SW-620 colon 97.8% | MCF7 breast 77.3% | HCT-116 colon 79.2% | HCC-2998 colon 103% | KM12 colon 93.2%

SCc1ccc(CS)cc1
inactive: RPMI-8226 leukemia 103% | OVCAR-8 ovarian 98.4% | OVCAR-5 ovarian 95.9% | OVCAR-4 ovarian 101% | SK-OV-3 ovarian 104% | IGROV1 ovarian 105% | OVCAR-3 ovarian 115% | NCI/ADR-RES ovarian 109% | T-47D breast 101% | BT-549 breast 92.3% | MDA-MB-435 melanoma 111% | SW-620 colon 102% | HCT-116 colon 100% | HCC-2998 colon 101% | KM12 colon 114%

O=C(CCCCCCc1nc2ccc(Br)cc2[nH]1)NO
active: RPMI-8226 leukemia -4.38% | OVCAR-8 ovarian 4.11% | OVCAR-5 ovarian 8.25% | SK-OV-3 ovarian -41.8% | IGROV1 ovarian -9.43% | OVCAR-3 ovarian -2.31% | NCI/ADR-RES ovarian -31.3% | T-47D breast -32.3% | SW-620 colon -76.8% | MCF7 breast 1.84% | HCT-116 colon -89.2% | HCC-2998 colon -51.7% | KM12 colon -65.4%
inactive: OVCAR-4 ovarian 24% | HS 578T breast 32.6% | BT-549 breast 16.4%

C=CCn1c(SCC(=O)Nc2ccc(/C(C)=N\O)cc2)nnc1-c1cc(-c2ccc(Cl)cc2)nc2ccccc12
active: RPMI-8226 leukemia 9% | IGROV1 ovarian -13.8% | NCI/ADR-RES ovarian 2.18% | T-47D breast 7.73%
inactive: OVCAR-8 ovarian 24% | OVCAR-5 ovarian 56.7% | OVCAR-4 ovarian 35% | SK-OV-3 ovarian 52.6% | OVCAR-3 ovarian 31.1% | HS 578T breast 67.1% | BT-549 breast 33.5% | MDA-MB-435 melanoma 30.8% | SW-620 colon 41.1% | MCF7 breast 14% | HCT-116 colon 19.5% | HCC-2998 colon 21% | KM12 colon 16.5%

COC(=O)c1cc(Cl)cc([N+](=O)[O-])c1O
inactive: RPMI-8226 leukemia 93.3% | OVCAR-8 ovarian 105% | OVCAR-5 ovarian 93.7% | OVCAR-4 ovarian 122% | SK-OV-3 ovarian 116% | OVCAR-3 ovarian 114% | HS 578T breast 107% | NCI/ADR-RES ovarian 114% | T-47D breast 101% | BT-549 breast 108% | MDA-MB-435 melanoma 99.3% | SW-620 colon 102% | MCF7 breast 113% | HCT-116 colon 101% | HCC-2998 colon 104% | KM12 colon 109%

F
active: SK-OV-3 ovarian 8.2% [6.87 mM] | NCI/ADR-RES ovarian 8.42% [6.87 mM] | BT-549 breast 5.2% [6.87 mM] | MDA-MB-435 melanoma -26.3% [6.87 mM] | HCT-116 colon 8.71% [6.87 mM] | KM12 colon 9.89% [6.87 mM]
inactive: RPMI-8226 leukemia 22.4% [6.87 mM] | OVCAR-8 ovarian 30% [6.87 mM] | OVCAR-5 ovarian 10.6% [6.87 mM] | OVCAR-4 ovarian 76.2% [6.87 mM] | OVCAR-3 ovarian 71.5% [6.87 mM] | T-47D breast 18.2% [6.87 mM] | MCF7 breast 30.7% [6.87 mM] | HCC-2998 colon 24.4% [6.87 mM]

COc1ccc(C2C=C(c3ccc(Cl)cc3)N=C3SC=CN32)cc1 (stereo not given)
inactive: RPMI-8226 leukemia 94.6% | OVCAR-8 ovarian 104% | OVCAR-5 ovarian 121% | OVCAR-4 ovarian 97.4% | SK-OV-3 ovarian 111% | IGROV1 ovarian 113% | OVCAR-3 ovarian 132% | HS 578T breast 93.1% | NCI/ADR-RES ovarian 104% | T-47D breast 104% | BT-549 breast 90.3% | SW-620 colon 97.7% | MCF7 breast 96.1% | HCT-116 colon 104% | HCC-2998 colon 119% | KM12 colon 112%

COc1ccc(CCN2COc3c([C@@H](C)CCC=C(C)C)ccc(C)c3C2)cc1OC
inactive: RPMI-8226 leukemia 28.5% | OVCAR-8 ovarian 72.1% | OVCAR-5 ovarian 83% | OVCAR-4 ovarian 39.7% | SK-OV-3 ovarian 82.6% | IGROV1 ovarian 68.3% | OVCAR-3 ovarian 30.2% | HS 578T breast 76.9% | NCI/ADR-RES ovarian 44.6% | BT-549 breast 87.9% | MDA-MB-435 melanoma 61.4% | SW-620 colon 40.4% | MCF7 breast 40.6% | HCT-116 colon 25.9% | KM12 colon 51.8%
active: T-47D breast -23% | HCC-2998 colon -70.3%

COc1ccc(Nc2ncnc3c2sc2nc(C)cc(C)c23)cc1
inactive: RPMI-8226 leukemia 101% | OVCAR-8 ovarian 95% | OVCAR-5 ovarian 93.1% | OVCAR-4 ovarian 95.2% | SK-OV-3 ovarian 118% | IGROV1 ovarian 99.4% | OVCAR-3 ovarian 113% | HS 578T breast 93% | NCI/ADR-RES ovarian 108% | T-47D breast 89.6% | BT-549 breast 104% | MDA-MB-435 melanoma 98.7% | SW-620 colon 108% | MCF7 breast 80.1% | HCT-116 colon 90.4% | KM12 colon 96.7%

C#CC[C@@H]1C[C@]2(C)[C@H]3CC[C@@H]4[C@H]5C(C(=C)C)CC[C@]5(C(=O)NCCN(CCN)CCN)CC[C@@]4(C)[C@]3(C)CC[C@H]2C(C)(C)[C@H]1OC(C)=O (stereo not given in full)
active: MCF7 breast -59.9% | HCT-116 colon 2.57%
inactive: RPMI-8226 leukemia 58.3% | OVCAR-8 ovarian 72.1% | OVCAR-5 ovarian 63.3% | OVCAR-4 ovarian 21.7% | SK-OV-3 ovarian 105% | IGROV1 ovarian 98% | OVCAR-3 ovarian 48.7% | HS 578T breast 115% | NCI/ADR-RES ovarian 95.4% | BT-549 breast 110% | MDA-MB-435 melanoma 84.8% | SW-620 colon 15.2% | HCC-2998 colon 81.1% | KM12 colon 60%

CN1CCN(Cc2ccc(NC(=O)c3cncc(C#Cc4cnc5cccnn45)c3)cc2C(F)(F)F)CC1
active: RPMI-8226 leukemia -20.1% | OVCAR-8 ovarian 5.17% | OVCAR-4 ovarian -21.7% | SK-OV-3 ovarian 7.64% | OVCAR-3 ovarian 1.49% | HS 578T breast -17.3% | BT-549 breast 6.96% | MDA-MB-435 melanoma 1.81% | SW-620 colon -3.38% | MCF7 breast 3.61% | HCT-116 colon 3.88% | HCC-2998 colon 9.55%
inactive: OVCAR-5 ovarian 12.7% | NCI/ADR-RES ovarian 18.3% | T-47D breast 30.7%

O=C(Nc1cccc(Cl)c1)Nc1cc(C(F)(F)F)ccc1Cl
inactive: OVCAR-8 ovarian 15.2% | OVCAR-5 ovarian 44.2% | OVCAR-4 ovarian 11.6% | IGROV1 ovarian 14.3% | OVCAR-3 ovarian 18.9% | HS 578T breast 55.9% | BT-549 breast 25.8% | MCF7 breast 16.1% | HCC-2998 colon 13.2%
active: RPMI-8226 leukemia -14% | SK-OV-3 ovarian 9.3% | NCI/ADR-RES ovarian 2.25% | T-47D breast 5.15% | MDA-MB-435 melanoma 8.14% | HCT-116 colon -13.3% | KM12 colon -45.1%

CN(C)c1ccc(N2Cc3ccccc3OC3=C2C(=O)c2c(O)ccc(O)c2C3=O)cn1
inactive: HS 578T breast 44.7%
active: RPMI-8226 leukemia -17.2% | OVCAR-8 ovarian -12.1% | OVCAR-5 ovarian -50.6% | OVCAR-4 ovarian -98.2% | SK-OV-3 ovarian -7.84% | OVCAR-3 ovarian -95.8% | NCI/ADR-RES ovarian 3.51% | T-47D breast -47.9% | BT-549 breast -71.2% | MDA-MB-435 melanoma -21.3% | SW-620 colon -58.3% | MCF7 breast -55% | HCT-116 colon -86.8% | HCC-2998 colon -75.2% | KM12 colon -41.9%

CNCCCNc1ccnc2cc(Cl)ccc12
active: RPMI-8226 leukemia -12.3% | OVCAR-8 ovarian 1.62% | OVCAR-4 ovarian -21.3% | SK-OV-3 ovarian 5.19% | IGROV1 ovarian -21.7% | OVCAR-3 ovarian -31.2% | HS 578T breast -3.8% | T-47D breast -5.41% | BT-549 breast -10.3% | MDA-MB-435 melanoma -98% | SW-620 colon -23.3% | MCF7 breast 2.35% | HCT-116 colon 3.6% | HCC-2998 colon -78.6% | KM12 colon 0.517%
inactive: OVCAR-5 ovarian 13.1%
